Source: PubChem
This is a sample that favours compounds with a hit; in the whole collection about 2.6% have one here.
p53 mut binder: binds human mutant p53 on microarray; small molecule microarray binding, anti-GST fluorescence; calls only; hit rate 0.4% among 17,000;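 active = compounds whose four printed spots each glow above background more than chance allows, each with a p-value under 7%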
p53 PUMA act: restores mutant p53 pathway signaling in SW480 cells; SW480 PUMA-promoter luciferase, p53 mutant reactivation; activation, % at 9.98 µM; hit rate 1.5% among 28,000; in the data active = activation above about 52%
STAT3 SMM: binders of human STAT3; Small molecule microarray, His-STAT3 binding, anti-His fluorescence; calls only; P40763; hit rate 0.2% among 17,000;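 active = compounds whose four printed spots each show fluorescence over background unusually high for their array block, chance value under 7%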
NFkB SMM: binders of human NF-kappa-B p105; calls only; hit rate 1.3% among 17,000; Small molecule microarray, anti-His fluorescence binding; P19838; AID 624139;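 active = spot fluorescence over background significantly raised, with a chance value under 7% in all four replicate spots of the compound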;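 also: probe protein is his-tagged human p50 processed subunit at 1 µg/ml; raw spot fluorescence signals with no normalization applied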
Target sequence (P19838 1-433 limits assumed): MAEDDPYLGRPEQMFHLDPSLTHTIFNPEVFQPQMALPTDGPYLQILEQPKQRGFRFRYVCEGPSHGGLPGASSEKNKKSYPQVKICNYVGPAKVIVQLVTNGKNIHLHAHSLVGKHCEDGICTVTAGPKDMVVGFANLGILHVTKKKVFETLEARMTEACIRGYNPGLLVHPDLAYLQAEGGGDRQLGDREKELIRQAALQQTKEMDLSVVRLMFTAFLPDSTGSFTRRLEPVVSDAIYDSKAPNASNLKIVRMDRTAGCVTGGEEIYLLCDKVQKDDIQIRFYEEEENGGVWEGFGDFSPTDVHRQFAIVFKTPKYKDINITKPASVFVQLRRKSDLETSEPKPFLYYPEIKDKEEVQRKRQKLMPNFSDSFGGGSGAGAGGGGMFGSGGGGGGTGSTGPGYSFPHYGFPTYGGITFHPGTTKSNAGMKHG
c-Myc SMM: c-Myc (human) binding; hit rate 1.5% among 17,000; small molecule microarray, His-c-Myc binding, anti-His fluorescence; calls only; P01106;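 active = spot fluorescence over background with P-value below 7% in all four replicate spots, showing protein binding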;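 also: score is binary with 100 for all four spots passing and 0 otherwise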
An asterisk follows results filed as active.

OC(COc1ccc(Cl)cc1)CSc1ccccn1 (stereo not drawn) was read as p53 mut binder inactive, p53 PUMA act 78*, STAT3 SMM inactive, NFkB SMM inactive and c-Myc SMM inactive.
For c1ccc(-c2nsc(NC3Cc4ccccc4C3)n2)cc1 the results were p53 PUMA act 109*.
`CCC(Sc1nc(C)cc(C)n1)C(=O)Nc1ccc(-c2nc3ccc(C)cc3s2)cc1` (stereo not drawn) gave p53 mut binder inactive, p53 PUMA act 85*, STAT3 SMM inactive, NFkB SMM inactive and c-Myc SMM inactive.
Screening CC(C(=O)Nc1cc(C(F)(F)F)ccc1Cl)n1cc([N+](=O)[O-])cn1 (stereo not drawn) returned p53 PUMA act 4.
`Cc1ccc(OCC(=O)Nc2cccc(-c3nc4ccccc4[nH]3)c2)cc1` gave p53 mut binder inactive, p53 PUMA act 10, STAT3 SMM inactive, NFkB SMM inactive and c-Myc SMM inactive.
Screening C[C@@H]1CCCCO[C@H](CN(C)C(=O)Nc2ccc(C(F)(F)F)cc2)[C@@H](C)CN([C@H](C)CO)C(=O)c2cc(NS(C)(=O)=O)ccc2O1 returned p53 mut binder inactive, p53 PUMA act -4, STAT3 SMM inactive, NFkB SMM inactive and c-Myc SMM inactive.
Screening Cc1cccc(NC(=O)CSc2nnc(-c3ccc(Cl)cc3)n2-c2cccc(C)c2)c1 returned p53 PUMA act -81.
Screening O=C(NCc1nc2ccccc2[nH]1)c1ccccc1 returned p53 mut binder inactive, p53 PUMA act 94*, STAT3 SMM inactive, NFkB SMM inactive and c-Myc SMM inactive.
O=c1[nH]cnc2c1cnn2Cc1ccc(Cl)cc1 was read as p53 PUMA act -12.
`COc1ccc(NC(=O)Cc2nc(-c3ccc(OC)cc3)cs2)cc1` gave p53 mut binder inactive, p53 PUMA act -7, STAT3 SMM inactive, NFkB SMM inactive and c-Myc SMM inactive.
`COC(=O)COc1cc(Cl)c(C2NC(=S)NC(c3ccccc3)=C2C(C)=O)cc1OC` (stereo not drawn) gave p53 PUMA act -7.
Screening Cc1cc(OCC(=O)Nc2ncn[nH]2)c(C)cc1Br returned p53 PUMA act 57*.
COc1ccc(CCC(=O)c2ccc(OC)cc2O)cc1 was read as p53 mut binder inactive, p53 PUMA act 59*, STAT3 SMM inactive, NFkB SMM inactive and c-Myc SMM inactive.
`COc1ccccc1NC(=O)CSc1ccccn1` gave p53 PUMA act 27.
